Active and inactive are the calls of the source.

One assay deals with Albumin (Bos taurus) (UniProt P02769). The experiment in a line: compounds binding labelled BSA control protein – biochemical, small-molecule microarray, Alexa647 label, 635/667 nm fluorescence, artefact control for SMM control protein annotation, profiling panel (AID 1118).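 Further: score merges 667 nm emission intensity and signal-to-noise per printed compound spot.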 The settings on record: BSA-A647 binding, fluorescence 635 nm, higher = more signal.
Assay [1] is described as follows: probe aXIP binding to arrayed compounds – biochemical, NeuroSMM set, 635/667 nm fluorescence, primary screen (AID 1119).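 Further: probe is the protein aXip251-270 applied at 1 µg/mL to compound-printed slides; binding of probe to printed compounds measured as 667 nm fluorescence plus signal to noise.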 The settings on record: small-molecule microarray, higher = more signal, called active from +8 up or from −8 down.
Assay [2] can be described thus: probe aNOTCH3 binding on compound microarray – biochemical, small-molecule microarray, 635/667 nm fluorescence, primary screen (AID 1120).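 Further: probe is a biotin-tagged antibody raised against NOTCH3 rather than NOTCH3 protein; score merges spot fluorescence near 667 nm with spot signal to noise.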 The following applies: higher = more signal.
A short description of assay [3]: probe aNOTCH2 binding on compound microarray – biochemical, small-molecule microarray, 635/667 nm fluorescence, primary screen (AID 1121).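 Further: score merges feature fluorescence read at 667 nm with its signal to noise.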 The settings on record: higher = more signal.
Assay [4] has as its target Carbonic anhydrase 2 (Homo sapiens) (UniProt P00918). The experiment in a line: compounds binding carbonic anhydrase 2 – biochemical, small-molecule microarray, Alexa647-labelled CAII, profiling panel (AID 1122). The following applies: CAII-A647 binding fluorescence, higher = more signal.
The nature of assay [5]: COS7 lysate on small-molecule microarray, probe aHis, 635 nm (AID 1123).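 Further: z-score combines 667nm fluorescence intensity with signal-to-noise per printed compound spot.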 The following applies: COS7 cell lysate, fluorescence, higher = more signal.
Assay [6] in a line: probe aLAP1 signal on lysate-treated microarray – cell lysate, small-molecule microarray, COS7 lysate, primary screen (AID 1124).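 Further: lysate comes from COS7 cells expressing LAP1 and is applied at 0.3 µg/mL; score merges spot fluorescence near 667 nm with signal-to-noise over triplicate slides.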 The following applies: probe aLAP1, fluorescence, higher = more signal.
The subject of another assay is Sam68 (KHDRBS1). Put plainly: compounds binding KHDRBS1 protein – biochemical, small-molecule microarray, 635 nm fluorescence, primary screen (AID 1125).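 Further: score merges 667 nm channel intensity with signal to noise over triplicate slides.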 The settings on record: higher = more signal.
The test system of assay [7] is Chordin-like protein 2 (CHRDL2). Put plainly: compounds binding chordin-like 2 – biochemical, small-molecule microarray, 635 nm fluorescence, primary screen (AID 1126).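 Further: printed compound slides probed with Chrdl2 protein at 4 µg/mL for 1 h at 4 C; score merges 667 nm emission intensity with signal to noise over three replicate slides.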 The settings on record: fluorescence 635 nm, higher = more signal.
Assay [8] has as its target Concanavalin-A (Canavalia ensiformis) (UniProt P02866). Put plainly: compounds binding concanavalin A lectin – biochemical, small-molecule microarray, Alexa647 label, 635 nm, artefact control for SMM control protein annotation, primary screen (AID 1127).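 Further: z combines 667 nm emission intensity with signal-to-noise across three replicate slides.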 The following applies: ConA-A647 binding fluorescence, higher = more signal.
A short description of assay [9]: compounds binding Alexa647 anti-His antibody – biochemical, small-molecule microarray, 635 nm fluorescence, artefact control for SMM control protein annotation, primary screen (AID 1128).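 Further: score merges feature fluorescence with signal-to-noise for each printed compound spot.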 The following applies: higher = more signal.
The subject of assay [10] is Human papillomavirus type 1a E7 protein (residues 1-88). Put plainly: HPV1a E7 small-molecule binders, primary screen, biochemical, small-molecule microarray, residues 1-88, 635 nm (AID 1129). The following applies: small-molecule microarray binding, fluorescence 635 nm; higher = more signal.
The target in assay [11] is Focal adhesion kinase 1 (Homo sapiens) (UniProt Q05397). Put plainly: PTK2 protein binding on printed compound slides – biochemical, small-molecule microarray, 635/667 nm fluorescence, BSA, DTT, primary screen (AID 1130).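 Further: composite of spot emission at 667 nm and signal to noise over triplicate slides.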 The following applies: 635 nm fluorescence, higher = more signal.
Assay [12] has as its system Fibrinogen (Alexa647-labelled). The experiment in a line: Alexa647-fibrinogen binding to printed small molecules – biochemical, small-molecule microarray, 635/667 nm fluorescence, artefact control for SMM control-protein annotation, profiling panel (AID 1131).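 Further: z-score merges 667 nm fluorescence with per-spot signal-to-noise over triplicate slides.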 The settings on record: fibrinogen-A647 binding fluorescence, higher = more signal.
In assay [13] the target is Follistatin (Homo sapiens) (UniProt P19883). Put plainly: FST protein binding to printed compounds – biochemical, small-molecule microarray, 635/667 nm fluorescence, primary screen (AID 1132). The following applies: 635 nm fluorescence, higher = more signal.
Assay [14] has as its target Fibroblast growth factor 2 (Homo sapiens) (UniProt P09038). The experiment in a line: basic fibroblast growth factor binding to printed compounds – biochemical, small-molecule microarray, 635/667 nm fluorescence, primary screen (AID 1133). The following applies: FGF2, fluorescence 635/667, higher = more signal.
A short description of assay [15]: JC-1 mitochondrial potential readout, lung cancer cells – cell-based, A549, JC-1 fluorescence, basal, 24 h, 100 nL, profiling panel (AID 1138).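 Further: A549 lung adenocarcinoma cells under basal conditions with no added stimulus; test concentration not given here.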 The following applies: higher = more signal.
The subject of another assay is Lefty1. The experiment in a line: Lefty1 protein binding to printed compounds – biochemical, small-molecule microarray, 635/667 nm fluorescence, primary screen (AID 1139). The following applies: fluorescence 635/667, higher = more signal.
Assay [16] has as its system wheat germ agglutinin (Triticum aestivum), Alexa647-labelled. Put plainly: Alexa647-WGA lectin binding to printed small molecules – biochemical, small-molecule microarray, 635/667 nm fluorescence, artefact control for SMM control-protein annotation, profiling panel (AID 1140).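 Further: score merges 667 nm feature emission with signal to noise over triplicate slides.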 The following applies: WGA-A647 binding, 635 nm fluorescence, higher = more signal.
Assay [17] deals with Luciferin 4-monooxygenase (Photinus pyralis) (UniProt P08659). Put plainly: inhibition of purified Photinus pyralis luciferase – biochemical, luminescence, purified enzyme, 2006 set, primary screen (AID 1141).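 Further: cell-free assay with purified firefly luciferase at 100 ng per well in PBS; test concentration not given here.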 The settings on record: purified firefly luciferase, SteadyGlo luminescence, 30 min; higher = more signal, called active from +8 up or from −8 down.
Luciferin 4-monooxygenase (Photinus pyralis), sequence (P08659 whole entry, looked up): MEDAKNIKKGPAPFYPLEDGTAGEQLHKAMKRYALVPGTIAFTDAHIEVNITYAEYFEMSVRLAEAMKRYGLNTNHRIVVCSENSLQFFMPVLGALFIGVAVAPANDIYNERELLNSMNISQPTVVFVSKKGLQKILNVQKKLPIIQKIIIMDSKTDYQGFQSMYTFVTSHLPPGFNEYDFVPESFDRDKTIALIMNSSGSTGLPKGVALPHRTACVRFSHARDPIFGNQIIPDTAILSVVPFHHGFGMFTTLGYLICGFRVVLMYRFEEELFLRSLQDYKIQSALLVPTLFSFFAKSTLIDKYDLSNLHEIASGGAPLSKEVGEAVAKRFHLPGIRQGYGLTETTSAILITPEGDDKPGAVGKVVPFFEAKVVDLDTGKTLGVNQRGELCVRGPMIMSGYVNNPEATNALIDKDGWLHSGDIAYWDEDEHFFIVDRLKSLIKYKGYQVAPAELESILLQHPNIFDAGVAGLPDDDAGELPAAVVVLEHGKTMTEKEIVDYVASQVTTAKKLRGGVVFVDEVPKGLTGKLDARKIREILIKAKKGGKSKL

Concanavalin-A (Canavalia ensiformis), sequence (P02866 whole entry, looked up): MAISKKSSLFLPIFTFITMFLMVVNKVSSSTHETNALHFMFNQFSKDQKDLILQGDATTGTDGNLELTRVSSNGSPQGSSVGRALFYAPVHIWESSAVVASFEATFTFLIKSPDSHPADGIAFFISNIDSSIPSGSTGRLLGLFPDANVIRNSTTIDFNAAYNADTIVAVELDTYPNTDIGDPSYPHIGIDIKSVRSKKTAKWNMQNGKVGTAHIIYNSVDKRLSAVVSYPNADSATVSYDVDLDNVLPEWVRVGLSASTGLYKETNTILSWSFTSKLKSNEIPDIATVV
Albumin (Bos taurus), sequence (P02769 whole entry, looked up): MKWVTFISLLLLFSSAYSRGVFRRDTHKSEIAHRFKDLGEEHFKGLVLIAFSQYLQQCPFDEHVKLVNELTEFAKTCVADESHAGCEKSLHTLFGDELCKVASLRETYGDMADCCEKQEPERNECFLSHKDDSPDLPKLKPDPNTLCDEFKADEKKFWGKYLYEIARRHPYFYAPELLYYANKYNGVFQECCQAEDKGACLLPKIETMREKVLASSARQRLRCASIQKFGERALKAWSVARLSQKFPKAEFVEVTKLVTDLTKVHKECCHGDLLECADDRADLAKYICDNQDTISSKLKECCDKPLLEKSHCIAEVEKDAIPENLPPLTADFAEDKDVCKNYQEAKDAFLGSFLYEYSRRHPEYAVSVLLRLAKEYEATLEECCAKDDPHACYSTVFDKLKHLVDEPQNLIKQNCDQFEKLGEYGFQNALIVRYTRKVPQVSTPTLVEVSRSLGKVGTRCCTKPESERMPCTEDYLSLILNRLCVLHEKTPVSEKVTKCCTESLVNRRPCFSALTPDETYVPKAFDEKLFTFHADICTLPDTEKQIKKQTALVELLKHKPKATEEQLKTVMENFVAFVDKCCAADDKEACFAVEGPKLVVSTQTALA
Follistatin (Homo sapiens), sequence (P19883 whole entry, looked up): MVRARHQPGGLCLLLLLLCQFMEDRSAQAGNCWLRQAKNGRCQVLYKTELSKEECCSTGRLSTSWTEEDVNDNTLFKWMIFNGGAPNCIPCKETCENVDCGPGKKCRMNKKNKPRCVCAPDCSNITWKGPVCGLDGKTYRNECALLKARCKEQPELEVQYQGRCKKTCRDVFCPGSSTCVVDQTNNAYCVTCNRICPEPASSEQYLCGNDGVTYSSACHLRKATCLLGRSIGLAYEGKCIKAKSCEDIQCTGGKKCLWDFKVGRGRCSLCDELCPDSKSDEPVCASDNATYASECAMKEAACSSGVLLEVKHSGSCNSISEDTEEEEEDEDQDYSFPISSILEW
Fibroblast growth factor 2 (Homo sapiens), sequence (P09038 whole entry, looked up): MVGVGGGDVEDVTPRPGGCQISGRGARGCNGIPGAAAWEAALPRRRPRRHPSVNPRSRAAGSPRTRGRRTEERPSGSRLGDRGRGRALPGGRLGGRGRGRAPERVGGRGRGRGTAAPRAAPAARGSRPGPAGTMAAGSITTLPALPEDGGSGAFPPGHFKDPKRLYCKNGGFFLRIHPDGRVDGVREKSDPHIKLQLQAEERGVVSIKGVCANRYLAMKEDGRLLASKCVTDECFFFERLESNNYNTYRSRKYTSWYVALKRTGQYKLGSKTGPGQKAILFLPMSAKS
Focal adhesion kinase 1 (Homo sapiens), sequence (Q05397 whole entry, looked up): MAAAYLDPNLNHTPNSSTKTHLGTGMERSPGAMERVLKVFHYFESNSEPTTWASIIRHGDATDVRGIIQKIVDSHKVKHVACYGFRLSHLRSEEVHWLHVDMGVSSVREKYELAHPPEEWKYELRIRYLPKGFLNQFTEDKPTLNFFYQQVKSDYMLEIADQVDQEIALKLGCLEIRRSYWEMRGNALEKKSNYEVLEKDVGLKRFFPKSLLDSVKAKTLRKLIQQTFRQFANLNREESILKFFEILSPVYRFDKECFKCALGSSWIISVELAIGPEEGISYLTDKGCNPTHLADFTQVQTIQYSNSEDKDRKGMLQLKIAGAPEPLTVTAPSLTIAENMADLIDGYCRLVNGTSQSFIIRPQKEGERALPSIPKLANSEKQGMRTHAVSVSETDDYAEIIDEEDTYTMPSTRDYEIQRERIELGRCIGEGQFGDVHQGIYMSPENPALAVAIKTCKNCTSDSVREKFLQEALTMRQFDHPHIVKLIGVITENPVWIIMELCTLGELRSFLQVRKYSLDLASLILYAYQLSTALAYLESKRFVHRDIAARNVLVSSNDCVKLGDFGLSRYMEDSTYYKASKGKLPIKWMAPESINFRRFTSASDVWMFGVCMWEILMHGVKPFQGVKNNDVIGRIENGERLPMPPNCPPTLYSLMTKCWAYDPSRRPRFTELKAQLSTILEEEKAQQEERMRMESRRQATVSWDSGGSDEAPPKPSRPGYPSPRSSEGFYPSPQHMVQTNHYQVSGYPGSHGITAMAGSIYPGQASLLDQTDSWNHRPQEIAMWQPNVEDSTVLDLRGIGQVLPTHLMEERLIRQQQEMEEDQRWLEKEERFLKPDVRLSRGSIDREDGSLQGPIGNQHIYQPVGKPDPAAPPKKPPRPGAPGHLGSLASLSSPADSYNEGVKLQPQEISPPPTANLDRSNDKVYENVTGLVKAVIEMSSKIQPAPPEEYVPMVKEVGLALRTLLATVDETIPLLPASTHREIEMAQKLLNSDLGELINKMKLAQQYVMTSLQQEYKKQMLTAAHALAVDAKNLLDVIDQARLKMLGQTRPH

In the case of `COC(=O)CC=C[C@H](C)[C@@H](OCc1ccccc1Br)C(C)C`, the composite z-score in the assay with Albumin (Bos taurus) was -0.0311; in assay [2] it was -0.0343; in [3] it was -0.113; in assay [4], -0.279; in assay [5], 0.164; in assay [6], 0.0326. Also, the composite z-score in the assay on Sam68 (KHDRBS1) was -0.385; in [7] it was 0.382; in assay [8], 0.112; in [9] it was 0.219; in assay [10], -0.161; in assay [11], 0.0767. The composite z-score in assay [12] was -0.263; in assay [13] it was 0.292; in assay [14], -0.0207; in the assay on Lefty1 it was 0.646; in assay [16], 0.0141. For the same compound, the composite Z-score in assay [1] was -0.0469 (inactive). In addition, the figures for the z-score in assay [15] and in assay [17] were 1.32 and -0.401 (inactive), respectively.
With `Cc1ccc(S[C@]2(C(=O)NCC(F)(F)F)CC(=O)N(Cc3ccccc3Cl)[C@@H]2c2ccc(CO)cc2I)cc1`, the composite z-score in the assay with Albumin (Bos taurus) is -0.937; in assay [2], -0.133; in assay [3] it was -0.134; in assay [4], 0.796; in [5], 1.56; in assay [6], -0.49. Moreover, the composite z-score in the assay on Sam68 (KHDRBS1) is 0.0712; in [7], -1.04; in assay [8] it was -0.275; in assay [9], -1.18; in assay [10] it was -0.0053; in [11], 0.395. Further, the composite z-score is -0.563 in assay [12]; -0.253 in assay [13]; -0.624 in assay [14]; -0.558 in the assay with Lefty1; 1.13 in [16]. For the same compound, the composite Z-score in assay [1] was 0.0162 (inactive). In addition, the z-score in [15] is 1.14; in assay [17], -0.289 (inactive).
Regarding `CC(C)C[C@@H]1NC(=O)[C@H]2C[C@@H](C(=O)NCCCCCCN(C)C)[C@@H](c3cccc(OCCO)c3)N2C1=O`, the composite z-score with Albumin (Bos taurus) is -0.615; in assay [2], 0.16; in assay [3] it was -0.153; in [4], 0.557; in assay [5] it was 2.81; in [6], 1.44. Also, the composite z-score with Sam68 (KHDRBS1) came to 1.31; in assay [7] it was 1.47; in assay [8], 1.09; in assay [9] it was 2.19; in [10], 1.01; in assay [11] it was 0.204. Moreover, the composite z-score came to 0.0478 in assay [12]; 1.3 in assay [13]; 1.6 in assay [14]; 1.65 with Lefty1; 0.591 in assay [16]. Further, the composite Z-score in assay [1] is 2.07 (inactive). Besides, the z-score in assay [15] is -0.0993; in assay [17], -0.156 (inactive).
Consider `CC(C)OC(=O)C=C1C[C@@H](c2ccc(C#N)cc2)O[C@@H](c2ccc(C#N)cc2)O1`, for which the composite z-score with Albumin (Bos taurus) came to 0.992; in assay [2] it was 0.725; in assay [3], 0.0186; in assay [4], 0.693; in assay [5], 3.07; in assay [6], 0.148. In addition, the composite z-score in the assay with Sam68 (KHDRBS1) is 1.32; in assay [7], -0.595; in assay [8], 1.15; in [9], 1.48; in assay [10], 1.22; in [11], 0.704. Also, the composite z-score in [12] amounted to 0.978; in [13] it was 1.31; in assay [14], 0.267; in the assay on Lefty1, 0.48; in [16], 0.972. In [1], the composite Z-score was 0.914 (inactive). In addition, the z-score in assay [15] was -0.356; in assay [17] it was -0.178 (inactive).
As for `O=C1[C@H]2[C@H]3[C@H](O)[C@H](O)CC(=NO[C@@H]4O[C@H](CO)[C@@H](O)[C@H](O)[C@H]4O)[C@H]3CC[C@H]2C(=O)N1C1CCCCC1`, the composite z-score is 0.785 in the assay with Albumin (Bos taurus); 0.11 in assay [2]; -0.112 in assay [3]; 0.124 in assay [4]; 0.197 in assay [5]; 0.3 in [6]. For the same compound, the composite z-score in the assay on Sam68 (KHDRBS1) was 1.3; in assay [7], -0.298; in assay [8] it was -0.316; in assay [9] it was 0.648; in [10], 1.16; in assay [11], 0.84. The composite z-score in assay [12] was 0.402; in assay [13], -0.384; in [14], -0.0148; in the assay on Lefty1, 0.625; in [16], 0.183. For the same compound, the composite Z-score in assay [1] is -0.0164 (inactive). In addition, the z-score was -0.0288 in assay [15] and 0.23 (inactive) in assay [17].
Consider `C=C(CCCC)C(=O)CC[C@@H](OC(C)=O)c1cccc(OCCO)c1`, for which the composite z-score with Albumin (Bos taurus) was -0.528; in assay [2], -0.0933; in [3], -0.193; in assay [4], 0.767; in assay [5], -0.022; in [6], 0.953. The composite z-score in the assay on Sam68 (KHDRBS1) was -0.106; in [7], 0.582; in assay [8], 0.259; in assay [9] it was 0.936; in [10], -0.864; in [11], -0.0296. Besides, the composite z-score is -0.75 in assay [12]; 1.3 in assay [13]; 0.829 in assay [14]; 0.932 in the assay with Lefty1; -1.1 in [16]. Moreover, in assay [1], the composite Z-score is 0.0491 (inactive). Besides, the z-score in assay [15] was -0.497; in assay [17] it was -0.879 (inactive).

Values taken from PubChem BioAssay.
